Test results as given in PubChem BioAssay AID488969 (Vanderbilt High Throughput Screening Facility, 2010).
In all, about 110,000 compounds were measured (“z-score”: median about -0.1, highest 2% from about 2 on). This excerpt belongs to a sample that is enriched for the highest values. Activity calls are given as the source filed them.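 The calls were made as follows: active = z-score in the third read window above 3 or below -3; inactive = the rest.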

biological target: Metabotropic glutamate receptor 8 (Rattus norvegicus) (UniProt P70579); assay: mGluR8 Gi/Go-coupled signaling modulation – cell-based, rat, thallium flux, HTS, primary screen (AID 488969); details: HEK293 rat mGluR8, GIRK (G protein-gated inwardly rectifying potassium channel) thallium flux, FluoZin2; at 10 µM; stronger effect = higher value; submaximal glutamate (EC20) added with thallium
Sequence (P70579 whole entry, looked up): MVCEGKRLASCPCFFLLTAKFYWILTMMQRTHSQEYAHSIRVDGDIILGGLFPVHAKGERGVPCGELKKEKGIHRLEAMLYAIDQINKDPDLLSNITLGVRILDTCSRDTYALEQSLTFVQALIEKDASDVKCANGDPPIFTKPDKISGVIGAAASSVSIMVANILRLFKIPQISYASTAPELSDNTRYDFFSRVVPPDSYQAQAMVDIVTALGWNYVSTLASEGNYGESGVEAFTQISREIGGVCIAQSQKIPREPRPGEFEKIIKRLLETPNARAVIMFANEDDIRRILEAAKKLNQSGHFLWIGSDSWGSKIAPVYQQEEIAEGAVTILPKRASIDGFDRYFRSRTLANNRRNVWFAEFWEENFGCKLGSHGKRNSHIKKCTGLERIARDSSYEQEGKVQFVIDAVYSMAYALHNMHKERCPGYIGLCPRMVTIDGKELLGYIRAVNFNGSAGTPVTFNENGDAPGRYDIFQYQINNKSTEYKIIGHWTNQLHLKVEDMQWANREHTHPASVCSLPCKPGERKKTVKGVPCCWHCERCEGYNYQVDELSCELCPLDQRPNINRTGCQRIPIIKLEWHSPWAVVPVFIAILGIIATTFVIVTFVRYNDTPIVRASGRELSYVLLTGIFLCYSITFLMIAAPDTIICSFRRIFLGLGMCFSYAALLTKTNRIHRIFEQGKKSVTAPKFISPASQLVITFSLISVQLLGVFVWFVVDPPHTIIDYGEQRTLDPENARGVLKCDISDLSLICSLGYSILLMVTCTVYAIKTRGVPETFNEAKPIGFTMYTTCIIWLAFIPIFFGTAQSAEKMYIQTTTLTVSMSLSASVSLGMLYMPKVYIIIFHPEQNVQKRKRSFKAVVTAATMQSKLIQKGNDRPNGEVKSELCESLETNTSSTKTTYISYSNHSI

First: O=C1/C(=C/c2cccnc2)Oc2cc(OS(=O)(=O)c3ccc(Cl)cc3)ccc21
Second: O=C1/C(=C/c2cccnc2)SC(=S)N1c1ccc(F)cc1
The z-score of the first is higher: 0.0689 for the first, -0.12 for the second.

Compared with Cc1nn(-c2ccccc2)c(C)c1/C=N/NC(=O)c1cc(-c2cccc3ccccc23)n[nH]1, OCc1cn(-c2ccccc2)nc1-c1ccc(-c2nn(-c3ccccc3)cc2CO)cc1 is higher in z-score: -0.481 for the first, 0.428 for the second.

First: Cc1c(C(=O)Oc2ccc(F)cc2)sc2ncn(Cc3cccc(F)c3)c(=O)c12
Second: O=C(NC1(C(F)(F)F)NC(=O)N(Cc2cccnc2)C1=O)c1ccc(F)cc1 (stereo not drawn)
The z-score of the first is lower: -0.113 for the first, 0.269 for the second.

Going from O=c1c2ccccc2[nH]c(=S)n1Cc1cccs1 to O=c1c2cc(Cl)ccc2[nH]c(=S)n1Cc1ccccn1, the z-score falls from 2.21 to 1.21.

Going from O=C(CCn1c(=S)[nH]c2ccccc2c1=O)N1CCOCC1 to CN1CCN(C(=O)c2ccc3c(=O)n(Cc4ccco4)c(=S)[nH]c3c2)CC1, the z-score rises from 0.695 to 0.757.

Compared with CCN(CC)CCn1c(=S)[nH]c2ccc(Cl)cc2c1=O, COc1cc2[nH]c(=S)n(Cc3ccco3)c(=O)c2cc1OC is lower in z-score: 1.01 for the first, -0.209 for the second.

First: CCC1CCCCN1Cc1ccc(OC)c(C)c1C (stereo not drawn)
Second: COc1ccccc1OCCCOc1c(C)cc(C)cc1Br
The z-score of the first is higher: 0.363 for the first, -0.185 for the second.

Compared with CC(C)Oc1ccc(/C(O)=C2/C(=O)C(=O)N(CCCn3ccnc3)C2c2cccnc2)cc1 (stereo not drawn), c1ccc(-c2oc3ncnc(NCCCn4ccnc4)c3c2-c2ccccc2)cc1 is higher in z-score: -0.0218 for the first, 0.609 for the second.

Compared with O=S(=O)(Nc1ncccn1)c1ccc(Nc2ncnc3ccccc23)cc1, Cc1ccc(NC(=O)c2cc(S(=O)(=O)c3ccccc3)ccc2Cl)cc1 is lower in z-score: 0.439 for the first, -0.0678 for the second.

Going from Cc1cccc(OCC(=O)Nc2sc3c(c2C#N)CCC3)c1 to CC(C)c1nc(NCc2ccccc2)c(C#N)c2c1CCCC2, the z-score rises from -0.312 to -0.133.

First: O=C(NC1(C(F)(F)F)NC(=O)N(Cc2cccnc2)C1=O)c1ccccc1 (stereo not drawn)
Second: O=C(NC1(C(F)(F)F)NC(=O)N(Cc2cccnc2)C1=O)c1ccncc1 (stereo not drawn)
The z-score of the first is lower: 1.13 for the first, 2.13 for the second.

First: CCOC(=O)/C=C/C(=O)Nc1ccccc1-c1ccccc1NC(=O)/C=C/C(=O)OCC
Second: CCOC(=O)c1c(C)[nH]c(C)c1C(=O)COC(=O)/C=C/c1ccc(OC(F)F)cc1
The z-score of the first is higher: -0.138 for the first, -0.244 for the second.

First: FC(F)(F)c1nnc2ccc(N3CCCC3)nn12
Second: COc1ccc(-c2nc(C#N)c(N3CCC(C(N)=O)CC3)o2)cc1
The z-score of the first is lower: -0.343 for the first, -0.0894 for the second.

First: CCOC(=O)c1cnc(-n2nc(C)cc2C)nc1Nc1ccccc1OC
Second: CCOC(=O)c1cc2n(c1/N=C/N(C)C)-c1ccccc1C2=O
The z-score of the first is higher: 0.0785 for the first, -0.437 for the second.

Compared with CCC1CCCCN1S(=O)(=O)c1ccc(S(=O)(=O)N(Cc2ccccn2)CC2CCCO2)cc1 (stereo not drawn), CCN(CC)S(=O)(=O)c1ccc(C(=O)OCCNC(=O)c2cccnc2)cc1 is lower in z-score: -0.251 for the first, -0.485 for the second.

Compared with Nc1cc(=O)[nH]c(=O)n1Cc1ccco1, O=c1[nH]c2cccnc2n1Cc1ccco1 is lower in z-score: 0.299 for the first, 0.26 for the second.

Going from O=c1c2cc3c(cc2[nH]c(=S)n1Cc1ccco1)OCO3 to CC(C)NC(=O)c1ccc2c(=O)n(Cc3ccco3)c(=S)[nH]c2c1, the z-score falls from 2.77 to 0.167.

Compared with O=C(c1ccc2c(=O)n(Cc3ccco3)c(=S)[nH]c2c1)N1CCN(Cc2ccccc2)CC1, N=c1c2c(-c3ccccc3)c(-c3ccccc3)n(Cc3ccco3)c2ncn1CCN1CCOCC1 is lower in z-score: 0.611 for the first, -0.19 for the second.

First: COc1ccc(-n2c(SCCC(=O)O)nnc2-c2ccncc2)cc1
Second: COc1ccc(C(=O)Nc2nc3ccc4nc(C)sc4c3s2)cc1
The z-score of the first is higher: 0.658 for the first, -0.0988 for the second.

First: Cc1cc(C)cc(C(=O)NCC(=O)OCC(=O)N2c3ccccc3NC(=O)C2(C)C)c1
Second: COCC(C)n1c(SCC(=O)NNC(=O)c2ccccc2)nc2ccccc2c1=O (stereo not drawn)
The z-score of the first is higher: -0.138 for the first, -0.346 for the second.

First: CCOc1[nH]n(-c2ccc(Cl)cc2)c(=O)c1C=Nc1ccc(C)cc1
Second: CCOc1[nH]n(-c2ccccc2)c(=O)c1C=Nc1ccc(Cl)cc1
The z-score of the first is lower: -0.176 for the first, 0.655 for the second.

First: OCCNc1ncnc2c1c(-c1ccccc1)c(-c1ccccc1)n2Cc1ccco1
Second: c1ccc(-c2c(-c3ccccc3)n(Cc3ccco3)c3ncnc(NCCCn4ccnc4)c23)cc1
The z-score of the first is lower: -0.463 for the first, 2.78 for the second.

First: N=c1c2c(-c3ccccc3)c(-c3ccccc3)n(Cc3ccco3)c2ncn1Cc1ccccc1
Second: N=c1c2c(-c3ccccc3)c(-c3ccccc3)n(Cc3ccccc3)c2ncn1CCO
The z-score of the first is higher: 0.528 for the first, 0.392 for the second.

Going from N=c1c2c(-c3ccccc3)c(-c3ccccc3)n(Cc3ccco3)c2ncn1CCO to O=C(CN(Cc1ccccc1)C(=O)CSc1nnc(COc2ccccc2)o1)NC1CCCC1, the z-score falls from 0.759 to 0.0593.

Going from CCC(C)NC(=O)Cn1c(COc2ccc(Cl)cc2Cl)nc2ccccc21 (stereo not drawn) to CC1Cc2ccccc2N1C(=O)CCNS(=O)(=O)c1cccc2nsnc12 (stereo not drawn), the z-score rises from -2.32 to 0.906.

First: Cc1cc(/C=C(\C#N)C(=O)NC2CC2)c(C)[nH]1
Second: CCOC(=O)/C(C#N)=C\C1=C(N2CCCC2)CC(C)(C)OC1
The z-score of the first is lower: 0.155 for the first, 0.457 for the second.

First: CCCNC(=O)c1cccc(COCC(F)(F)C(F)F)c1
Second: CCC(=O)n1nc(-c2ccccc2)nc1N
The z-score of the first is higher: -0.0567 for the first, -0.874 for the second.

First: Cc1ccc(S(=O)(=O)N2CCOCC2)cc1C(=O)Nc1ccc2c(c1)CCC2
Second: CCOC(=O)c1cc(C(C)=O)c(=O)n(C)c1N
The z-score of the first is lower: -0.205 for the first, -0.198 for the second.

Compared with CCCC(=O)n1nc(-c2cccnc2)nc1N, S=C(NC1CCCCC1)N(CCc1nc2ccccc2[nH]1)C1CCCC1 is lower in z-score: 0.575 for the first, -1.02 for the second.

Going from CCOC(=O)/C(C#N)=C/C1=C(N2CCCC2)CC(C)(C)OC1 to CCOC(=O)/C(C#N)=C/C1=C(N2CCCC2)CC(C)(CC)OC1 (stereo not drawn), the z-score falls from 2.75 to -0.501.

With O=c1c2cc(Cl)ccc2[nH]c(=S)n1Cc1cccs1 the z-score was 4.2 (active).
With O=c1[nH]c2ccc(Cl)cc2c(=O)n1Cc1ccco1 the z-score was 5.27 (active).
In the case of O=c1c2cc(Cl)ccc2[nH]c(=S)n1Cc1ccco1, the z-score is reported as 16.1 (active).
In the case of CCOc1[nH]n(-c2ccc(Cl)cc2)c(=O)c1C=Nc1ccc(Cl)cc1, the z-score is reported as 3.26 (active).
With N=c1c2c(-c3ccccc3)c(-c3ccccc3)n(Cc3ccccc3)c2ncn1CCCO the z-score was 4.35 (active).
CC(C)Cn1cnc2c(c(-c3ccccc3)c(-c3ccccc3)n2Cc2ccco2)c1=N was tested, and the z-score was 3.58 (active).
In the case of CCCC(=O)n1nc(-c2ccccc2)nc1N, the z-score is reported as 9.34 (active).
For CCOC(=O)c1cc2n(c1N)-c1ccccc1C2=O, the z-score was 5.13 (active).
